Assay [1] addresses Leukocyte tyrosine kinase receptor (Homo sapiens) (UniProt P29376). To be noted: at 1 µM.
Assay [2] addresses Tyrosine-protein kinase Lyn (Homo sapiens) (UniProt P07948). Conditions: at 0.1 µM.
For assay [3] the target is unchanged. Conditions: at 1 µM.
Assay [4] has the same target. Conditions: at 0.1 µM. The source holds these as a separate data set.
The target is the same in assay [5]. Conditions: at 1 µM. The source holds these as a separate data set.
Assay [6] deals with T1, Tyrosine-protein kinase Mer (Homo sapiens) (UniProt Q12866).
T1 sequence (whole entry): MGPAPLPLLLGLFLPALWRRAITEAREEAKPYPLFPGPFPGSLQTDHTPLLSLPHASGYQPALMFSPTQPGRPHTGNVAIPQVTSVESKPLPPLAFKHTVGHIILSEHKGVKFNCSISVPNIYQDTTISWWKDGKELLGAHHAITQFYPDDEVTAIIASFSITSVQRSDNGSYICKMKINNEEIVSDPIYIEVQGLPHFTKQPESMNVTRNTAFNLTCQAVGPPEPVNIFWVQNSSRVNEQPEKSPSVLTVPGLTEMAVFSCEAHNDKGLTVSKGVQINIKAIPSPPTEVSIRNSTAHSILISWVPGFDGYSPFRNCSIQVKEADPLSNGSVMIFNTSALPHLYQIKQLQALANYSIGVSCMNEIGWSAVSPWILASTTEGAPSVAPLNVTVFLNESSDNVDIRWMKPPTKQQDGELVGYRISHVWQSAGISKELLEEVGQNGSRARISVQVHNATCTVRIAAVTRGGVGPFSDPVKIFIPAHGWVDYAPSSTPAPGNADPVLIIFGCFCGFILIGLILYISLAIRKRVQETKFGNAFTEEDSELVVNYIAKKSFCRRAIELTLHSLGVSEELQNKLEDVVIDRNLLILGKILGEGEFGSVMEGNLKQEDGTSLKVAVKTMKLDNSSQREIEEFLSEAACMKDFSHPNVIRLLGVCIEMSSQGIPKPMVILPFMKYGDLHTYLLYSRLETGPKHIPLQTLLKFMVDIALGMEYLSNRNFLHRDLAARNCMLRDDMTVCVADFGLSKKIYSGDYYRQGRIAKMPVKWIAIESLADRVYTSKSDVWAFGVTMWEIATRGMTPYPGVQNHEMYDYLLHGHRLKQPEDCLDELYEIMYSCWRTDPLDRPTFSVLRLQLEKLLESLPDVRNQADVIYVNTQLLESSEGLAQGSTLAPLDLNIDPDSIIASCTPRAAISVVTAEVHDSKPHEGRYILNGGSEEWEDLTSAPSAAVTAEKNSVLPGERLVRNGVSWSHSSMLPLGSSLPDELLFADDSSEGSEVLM
To be noted: at 0.1 µM.

The target in assay [7] is T1, Tyrosine-protein kinase Mer (Homo sapiens). Conditions: at 1 µM.
For assay [8], the target named is Hepatocyte growth factor receptor (Homo sapiens) (UniProt P08581). To be noted: at 0.1 µM.
The target is the same in assay [9]. To be noted: at 1 µM.
For assay [10], the target named is T2, Muscle, skeletal receptor tyrosine-protein kinase (Homo sapiens) (UniProt O15146).
T2 sequence (whole entry): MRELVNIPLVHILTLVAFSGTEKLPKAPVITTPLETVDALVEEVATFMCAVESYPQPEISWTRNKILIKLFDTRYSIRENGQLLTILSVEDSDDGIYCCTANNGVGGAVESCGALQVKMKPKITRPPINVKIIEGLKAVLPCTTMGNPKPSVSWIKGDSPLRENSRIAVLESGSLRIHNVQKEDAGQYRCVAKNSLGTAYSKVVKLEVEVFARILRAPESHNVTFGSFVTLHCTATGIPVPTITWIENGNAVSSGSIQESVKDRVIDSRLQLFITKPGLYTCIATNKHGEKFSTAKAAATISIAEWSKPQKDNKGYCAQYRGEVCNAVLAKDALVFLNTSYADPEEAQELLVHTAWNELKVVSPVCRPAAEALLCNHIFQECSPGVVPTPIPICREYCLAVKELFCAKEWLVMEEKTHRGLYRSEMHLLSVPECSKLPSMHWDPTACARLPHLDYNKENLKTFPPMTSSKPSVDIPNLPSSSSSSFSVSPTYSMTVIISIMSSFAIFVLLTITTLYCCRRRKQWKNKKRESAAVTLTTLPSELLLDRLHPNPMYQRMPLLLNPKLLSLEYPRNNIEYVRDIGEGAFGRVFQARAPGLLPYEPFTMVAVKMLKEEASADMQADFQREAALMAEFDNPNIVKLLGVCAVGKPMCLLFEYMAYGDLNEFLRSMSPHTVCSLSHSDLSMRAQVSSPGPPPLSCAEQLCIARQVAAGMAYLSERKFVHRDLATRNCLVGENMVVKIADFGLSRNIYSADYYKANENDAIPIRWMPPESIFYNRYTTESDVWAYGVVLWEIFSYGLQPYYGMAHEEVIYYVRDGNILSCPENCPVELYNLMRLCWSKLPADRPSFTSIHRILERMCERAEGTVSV
Conditions: at 0.1 µM.

For assay [11], the target named is T2, Muscle, skeletal receptor tyrosine-protein kinase (Homo sapiens). Conditions: at 1 µM.
Assay [12] addresses Platelet-derived growth factor receptor alpha (Homo sapiens) (UniProt P16234). To be noted: at 0.1 µM.
The target is the same in assay [13]. Conditions: at 1 µM.
The subject of assay [14] is Platelet-derived growth factor receptor alpha (Homo sapiens), P16234 [D842V]. Conditions: at 0.1 µM.
Assay [15] has the same test system. Conditions: at 1 µM.
Assay [16] relates to Platelet-derived growth factor receptor alpha (Homo sapiens), P16234 [T674I]. Conditions: at 0.1 µM.
Sequence of Platelet-derived growth factor receptor alpha (Homo sapiens), P16234 [T674I] (P16234 whole entry T674I): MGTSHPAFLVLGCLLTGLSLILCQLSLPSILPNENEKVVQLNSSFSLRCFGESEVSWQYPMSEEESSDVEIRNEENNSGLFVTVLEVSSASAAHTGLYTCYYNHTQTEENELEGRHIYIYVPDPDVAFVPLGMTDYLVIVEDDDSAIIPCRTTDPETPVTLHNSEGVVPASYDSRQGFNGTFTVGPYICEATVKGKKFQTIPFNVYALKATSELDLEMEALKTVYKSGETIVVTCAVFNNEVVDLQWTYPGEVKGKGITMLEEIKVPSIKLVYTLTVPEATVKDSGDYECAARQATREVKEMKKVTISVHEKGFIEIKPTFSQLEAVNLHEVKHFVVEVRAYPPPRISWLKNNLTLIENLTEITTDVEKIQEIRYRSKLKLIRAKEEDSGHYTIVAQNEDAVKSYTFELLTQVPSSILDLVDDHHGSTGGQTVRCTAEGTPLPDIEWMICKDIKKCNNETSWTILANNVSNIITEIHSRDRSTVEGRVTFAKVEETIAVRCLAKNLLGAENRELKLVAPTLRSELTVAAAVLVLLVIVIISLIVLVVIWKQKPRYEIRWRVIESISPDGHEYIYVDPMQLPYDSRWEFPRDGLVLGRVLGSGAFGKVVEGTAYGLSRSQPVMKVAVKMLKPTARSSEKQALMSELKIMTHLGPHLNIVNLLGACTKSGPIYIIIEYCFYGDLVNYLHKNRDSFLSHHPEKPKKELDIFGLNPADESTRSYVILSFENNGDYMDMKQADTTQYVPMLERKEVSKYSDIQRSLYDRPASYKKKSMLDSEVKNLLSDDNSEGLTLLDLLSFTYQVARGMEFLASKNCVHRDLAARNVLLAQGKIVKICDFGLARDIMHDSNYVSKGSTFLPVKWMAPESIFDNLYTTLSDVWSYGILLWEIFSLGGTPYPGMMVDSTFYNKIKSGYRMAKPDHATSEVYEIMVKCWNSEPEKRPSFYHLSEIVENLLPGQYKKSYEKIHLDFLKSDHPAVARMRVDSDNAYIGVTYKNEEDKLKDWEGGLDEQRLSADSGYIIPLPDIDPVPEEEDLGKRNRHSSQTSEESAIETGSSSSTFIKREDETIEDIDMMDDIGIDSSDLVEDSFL
The test system is the same in assay [17]. To be noted: at 1 µM.
For assay [18], the system named is Platelet-derived growth factor receptor alpha (Homo sapiens), P16234 [V561D]. Conditions: at 0.1 µM.
Assay [19] has the same test system. To be noted: at 1 µM.
For assay [20], the target named is Platelet-derived growth factor receptor beta (Homo sapiens) (UniProt P09619). Conditions: at 0.1 µM.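 Further: reported value is the mean percent inhibition of the kinase.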
Sequence of Platelet-derived growth factor receptor beta (Homo sapiens) (P09619 whole entry): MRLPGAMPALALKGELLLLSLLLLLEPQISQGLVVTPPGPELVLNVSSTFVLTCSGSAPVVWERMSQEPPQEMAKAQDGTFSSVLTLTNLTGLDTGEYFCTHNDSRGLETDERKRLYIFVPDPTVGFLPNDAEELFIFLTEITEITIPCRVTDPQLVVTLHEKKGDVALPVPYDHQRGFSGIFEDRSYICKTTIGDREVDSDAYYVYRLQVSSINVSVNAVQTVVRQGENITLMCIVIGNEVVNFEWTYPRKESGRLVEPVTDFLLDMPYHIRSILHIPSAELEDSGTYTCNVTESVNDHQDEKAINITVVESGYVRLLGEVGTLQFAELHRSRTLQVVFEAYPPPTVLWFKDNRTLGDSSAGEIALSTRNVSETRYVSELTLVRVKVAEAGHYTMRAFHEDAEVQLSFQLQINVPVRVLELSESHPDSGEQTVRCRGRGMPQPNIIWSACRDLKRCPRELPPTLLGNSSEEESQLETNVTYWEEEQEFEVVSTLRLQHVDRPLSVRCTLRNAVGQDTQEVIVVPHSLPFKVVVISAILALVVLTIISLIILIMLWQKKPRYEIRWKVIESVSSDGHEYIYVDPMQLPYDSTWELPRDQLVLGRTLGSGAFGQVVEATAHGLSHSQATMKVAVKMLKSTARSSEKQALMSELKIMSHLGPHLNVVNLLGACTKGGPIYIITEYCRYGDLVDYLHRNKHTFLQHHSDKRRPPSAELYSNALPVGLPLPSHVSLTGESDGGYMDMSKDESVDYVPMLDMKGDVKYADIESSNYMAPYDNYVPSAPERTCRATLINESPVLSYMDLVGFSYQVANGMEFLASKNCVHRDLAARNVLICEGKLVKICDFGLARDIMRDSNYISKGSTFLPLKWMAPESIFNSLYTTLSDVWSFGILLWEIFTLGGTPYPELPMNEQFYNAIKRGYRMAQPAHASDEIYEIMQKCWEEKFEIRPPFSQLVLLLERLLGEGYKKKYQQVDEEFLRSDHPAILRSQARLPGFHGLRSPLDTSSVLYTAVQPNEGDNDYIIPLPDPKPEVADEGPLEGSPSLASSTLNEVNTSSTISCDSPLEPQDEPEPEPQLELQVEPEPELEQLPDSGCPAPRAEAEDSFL

The structures appear in SMILES notation.

Sequence of Platelet-derived growth factor receptor alpha (Homo sapiens) (P16234 whole entry): as the sequence (P16234 whole entry T674I) above, with I674T counted along it
Sequence of Leukocyte tyrosine kinase receptor (Homo sapiens) (P29376 whole entry): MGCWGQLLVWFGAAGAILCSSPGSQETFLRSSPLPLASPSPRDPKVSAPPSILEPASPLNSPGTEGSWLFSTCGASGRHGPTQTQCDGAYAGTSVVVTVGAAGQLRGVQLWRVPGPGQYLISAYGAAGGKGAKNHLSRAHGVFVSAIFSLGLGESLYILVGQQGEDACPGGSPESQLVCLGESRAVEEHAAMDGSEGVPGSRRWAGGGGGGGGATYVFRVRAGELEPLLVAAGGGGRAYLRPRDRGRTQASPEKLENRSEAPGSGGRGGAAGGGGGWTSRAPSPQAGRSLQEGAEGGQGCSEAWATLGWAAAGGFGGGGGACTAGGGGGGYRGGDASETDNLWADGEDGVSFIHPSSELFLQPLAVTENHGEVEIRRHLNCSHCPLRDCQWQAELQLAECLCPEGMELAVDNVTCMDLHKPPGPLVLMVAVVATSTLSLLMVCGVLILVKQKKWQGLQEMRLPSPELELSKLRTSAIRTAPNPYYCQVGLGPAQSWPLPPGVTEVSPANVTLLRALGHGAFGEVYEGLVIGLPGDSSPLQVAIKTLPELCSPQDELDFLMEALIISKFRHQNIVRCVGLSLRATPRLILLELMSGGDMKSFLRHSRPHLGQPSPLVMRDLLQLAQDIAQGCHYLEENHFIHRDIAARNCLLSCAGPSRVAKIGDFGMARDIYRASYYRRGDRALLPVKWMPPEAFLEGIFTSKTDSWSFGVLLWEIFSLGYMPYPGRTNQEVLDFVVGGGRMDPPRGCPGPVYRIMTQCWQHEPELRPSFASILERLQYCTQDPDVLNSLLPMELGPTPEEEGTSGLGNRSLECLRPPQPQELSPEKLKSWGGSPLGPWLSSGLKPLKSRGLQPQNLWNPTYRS
Sequence of Tyrosine-protein kinase Lyn (Homo sapiens) (P07948 2-512 limits assumed): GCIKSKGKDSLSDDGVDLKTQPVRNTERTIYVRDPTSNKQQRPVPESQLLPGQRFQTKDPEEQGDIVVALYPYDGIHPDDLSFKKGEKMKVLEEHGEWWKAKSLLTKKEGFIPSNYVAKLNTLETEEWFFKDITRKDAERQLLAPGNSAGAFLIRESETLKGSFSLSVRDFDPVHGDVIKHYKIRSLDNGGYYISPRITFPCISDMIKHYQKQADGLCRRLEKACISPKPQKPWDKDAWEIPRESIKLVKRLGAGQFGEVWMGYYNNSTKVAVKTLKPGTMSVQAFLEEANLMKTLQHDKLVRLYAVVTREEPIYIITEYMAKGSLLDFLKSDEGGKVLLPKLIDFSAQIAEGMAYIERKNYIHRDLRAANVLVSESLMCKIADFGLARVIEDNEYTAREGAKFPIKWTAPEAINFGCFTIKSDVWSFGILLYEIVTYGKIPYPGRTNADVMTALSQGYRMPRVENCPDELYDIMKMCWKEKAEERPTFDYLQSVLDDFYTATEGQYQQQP

As to `NS(=O)(=O)c1ccc(-c2cc3ccncc3cc2OCc2ccccc2)cc1`, the inhibition – broadly, the change of the read-out against control, counted positive when it falls – was determined as 14.8% in [1]; 5.43% in assay [2]; 8.06% in assay [3]; 4.33% in assay [4]; 5.23% in assay [5]; 0.4% in assay [6]. Besides, the inhibition worked out at 1.77% in assay [7]; 9.74% in assay [8]; 5.85% in [9]; 1.45% in [10]; 0.07% in [11]; 8.15% in assay [12]. The inhibition in assay [13] amounted to 13.2%; in assay [14] it was 0.32%; in assay [15] it was 4.83%; in assay [16] it was 3.46%; in assay [17] it was 9.33%; in assay [18] it was 3.67%. In addition, the inhibition is 6.32% in assay [19] and 3.66% in assay [20].
In the case of `OCc1ccc(-c2nc(-c3ccccn3)c(-c3ccc4c(c3)OCO4)[nH]2)cc1`, the inhibition in assay [1] amounted to 4.28%; in assay [2], 6.03%; in assay [3], 6.58%; in [4], 3.09%; in assay [5] it was 3.31%; in [6], 0.75%. In addition, the inhibition in [7] stood at 1.08%; in [8], 11.7%; in [9], 8.92%; in [10], 3.11%; in assay [11], 3.91%; in assay [12], 9.57%. In addition, the inhibition in [13] came to 12.2%; in assay [14] it was 4.62%; in [15] it was 6.61%; in assay [16], 6.55%; in assay [17], 6.47%; in assay [18], 3.57%. The inhibition amounted to 7.37% in [19] and 4.87% in [20].
Take `O=S(=O)(CCOCc1ccc(-c2ccc3ncnc(Nc4ccc(OCc5cccc(F)c5)c(Cl)c4)c3c2)o1)c1ccccc1`: the inhibition in [1] was 3.13%; in assay [2] it was 1.13%; in assay [3] it was 2.54%; in assay [4], -1.61%; in assay [5], -0.4%; in assay [6], -1.18%. The inhibition in assay [7] worked out at 6.22%; in [8] it was 0.79%; in [9] it was 8.46%; in [10], 4.67%; in [11], 5.38%; in assay [12], 4.21%. Also, the inhibition in assay [13] stood at 10%; in [14], 0.75%; in assay [15], 1.61%; in assay [16] it was 6.02%; in [17], 8.5%; in [18], 3.15%. The figures for the inhibition in [19] and in [20] were 3.68% and 2.33%, respectively.
Take `Cc1ccc(Nc2ccnc(Nc3cccc(C(N)=O)c3)n2)cc1O`: the inhibition in [1] came to 15.9%; in assay [2], 61.2%; in assay [3], 90.5%; in [4], 56.5%; in assay [5], 88.8%; in assay [6] it was 1.3%. Also, the inhibition in assay [7] is 11.7%; in [8], 5.11%; in assay [9], 6.87%; in assay [10], 5.89%; in [11] it was 26.7%; in assay [12], 48.1%. Also, the inhibition in [13] was 82.3%; in assay [14], 48.4%; in [15], 88.5%; in assay [16], 6.94%; in assay [17], 26.3%; in [18], 46.3%. The inhibition in [19] came out at 87.2%; in assay [20] it was 54.7%.
Regarding `O=C1Nc2ccccc2/C1=C/Nc1ccc2[nH]c(=O)[nH]c2c1`, the inhibition in assay [1] turned out to be 13.2%; in assay [2] it was 10.5%; in assay [3] it was 30.1%; in assay [4] it was 7.45%; in assay [5] it was 23.2%; in assay [6], 1.74%. Moreover, the inhibition turned out to be 7.93% in assay [7]; 7.49% in assay [8]; 14.8% in assay [9]; 6.75% in assay [10]; 29.5% in assay [11]; 26.1% in assay [12]. The inhibition in assay [13] was 65.3%; in [14], 18%; in assay [15], 69.2%; in [16], 18.2%; in assay [17] it was 80.1%; in [18] it was 26.1%. The values for the inhibition in assay [19] and in [20] were 69.8% and 19.7%, respectively.
Consider `CN(C)CCCn1c(-c2nonc2N)nc2cnccc21`, for which the inhibition in assay [1] turned out to be 2.08%; in assay [2], 4.87%; in [3], 6.51%; in assay [4] it was 3.03%; in [5] it was 2.22%; in [6], 2.17%. For the same compound, the inhibition in assay [7] is 1.41%; in [8], 6.53%; in assay [9], 5.18%; in assay [10], -0.43%; in assay [11] it was 4.01%; in assay [12], 6.93%. Besides, the inhibition in assay [13] was 8.22%; in assay [14], 2.47%; in [15], 3.67%; in [16], 4.13%; in assay [17], 7.54%; in assay [18] it was 1.59%. The inhibition in [19] was 4.37%; in [20] it was 5.05%.
For the compound `CCn1c(-c2nonc2N)nc2ccc(F)cc21`, the inhibition in [1] was 5.25%; in assay [2] it was 7.21%; in assay [3], 9.59%; in assay [4], 3.75%; in assay [5], 5.9%; in [6] it was 1.51%. In addition, the inhibition in assay [7] is 3.19%; in [8] it was 8.56%; in assay [9] it was 9.65%; in assay [10], 2.27%; in assay [11] it was 3.46%; in [12], 9.43%. The inhibition in [13] was found to be 8.14%; in assay [14], 3.01%; in [15], 3.62%; in assay [16], 8.13%; in assay [17] it was 10.2%; in assay [18], 5.36%. The inhibition in assay [19] amounted to 2.86%; in assay [20] it was 5.06%.

Values taken from ChEMBL document CHEMBL1961873, “Compounds: GSK PKIS; Assays: Nanosyn kinase panel” (2012).
